Source: PubChem BioAssay (National Center for Advancing Translational Sciences (NCATS))
SW480 rereplic = inducers of DNA re-replication in SW480 colon cancer cells; SW480 DNA re-replication, Hoechst DNA content imaging, 48 h; Potency, µM (top dose mostly 46.1 µM), without a hit: at the top dose re-replication activation, hits mostly activators; 340,000 tested, 1.8% active; also: potency is read from the fitted curve at half-maximal effect; % of control where 0% means no effect; nearly all actives have a fitted effect of over 55% in size
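Quantitative HTS format with DMSO vehicle controls; 48 hr drug incubation at 37 C, then 40 min Hoechst staining and scanning imager measurement at 405 nm excitation.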
IL-1B inflam inh = blocks inflammasome-driven IL-1 beta release; THP-1 LPS/ATP IL-1B secretion, AlphaLISA, 16 h; hits give low values; activity change, % at 57.5 µM; 360,000 tested, 4.7% active; in the data active = activity change below about -50%; inconclusive = mostly about -30% to -49%; also: % is scaled to controls: 0 for no effect and ±100 for the full control effect
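THP-1 cells pretreated 1 hr with compounds (up to 57.5 uM final), then stimulated with LPS (250 ng/mL final) plus ATP (1.25 mM final); secreted IL-1B measured by AlphaLISA after 16 hr, decreased signal indicating inhibition.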
Gal4-VP16 FLuc = counter-screen for ROR gamma inhibitors: Gal4-VP16 reporter; Drosophila S2 Gal4-VP16 UAS-luciferase, luminescence, 20 h; Potency, µM (highest dose often 53.6 µM), for inactives: top-dose activity, negative = inhibition, most hits filed as inhibitors; 310,000 tested, 3.5% active;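 also: Gal4-VP16 expression switched on by copper sulfate through the metallothionein promoter; potency is read from the fitted curve at half-maximal effect; % is scaled to controls: 0 for no effect and ±100 for the full control effect; nearly all actives have a fitted effect of over 50% in size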
RORg inh = blocks mouse ROR gamma transcriptional activity. P51450. Drosophila S2 Gal4-RORgamma UAS-luciferase reporter, 20 h. Potency, µM (doses to about 53.6 µM), for the others: at the top dose activity change, negative = inhibition, most hits filed as inhibitors. 310,000 tested, 5.4% active; also: potency is read from the fitted curve at half-maximal effect; % is scaled to controls: 0 for no effect and ±100 for the full control effect; nearly all actives have a fitted effect of over 60% in size
Target sequence (P51450 whole entry, looked up, the tested form may be a part): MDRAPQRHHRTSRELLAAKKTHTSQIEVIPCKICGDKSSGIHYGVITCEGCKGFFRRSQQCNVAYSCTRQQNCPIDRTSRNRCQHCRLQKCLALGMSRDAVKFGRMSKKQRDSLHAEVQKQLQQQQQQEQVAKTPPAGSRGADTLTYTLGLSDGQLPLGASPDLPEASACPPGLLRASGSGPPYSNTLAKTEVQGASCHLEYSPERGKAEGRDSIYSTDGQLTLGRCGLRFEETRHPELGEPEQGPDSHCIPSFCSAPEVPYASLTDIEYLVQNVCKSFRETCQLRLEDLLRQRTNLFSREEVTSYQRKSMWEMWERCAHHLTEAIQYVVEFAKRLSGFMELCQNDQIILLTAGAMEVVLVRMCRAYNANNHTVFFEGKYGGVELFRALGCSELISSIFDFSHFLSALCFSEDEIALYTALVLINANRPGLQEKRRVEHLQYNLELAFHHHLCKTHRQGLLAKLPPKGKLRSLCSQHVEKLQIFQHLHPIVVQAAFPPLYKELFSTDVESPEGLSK
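Stable Schneider cell line, Gal4 DNA-binding domain fused to ROR gamma, UAS-luciferase. Cmpd 1 hr RT → CuSO4 700 uM final → 20 hr RT → luciferase reagent 10 min → luminescence.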
MCF10A rerep = induces DNA re-replication in MCF 10a normal breast cells; MCF 10A DNA re-replication, Hoechst nuclear intensity, 48 h; Potency, µM (doses to about 46.1 µM), without a hit: top-dose activity, positive = re-replication, usual class: activators; 350,000 tested, 2.9% active; also: potency is read from the fitted curve at half-maximal effect; % of control where 0% means no effect; nearly all actives have a fitted effect of over 50% in size
Starred values were filed as active, the others as inactive; ? = inconclusive; / = no result given; [ ] = another dose, or the depositor's remark. Only some compounds are listed: those with a hit (about 11% of all), similar ones and a draw of the others. Unless noted, calls follow the shape of the dose curve; as a rule, active = well fitted curve in the direction sought with a large enough effect; inconclusive = small, poorly fitted or top-dose-only effect, or another doubt; inactive = no such curve, though single readings can be large; an effect the other way counts as inactive or inconclusive.

SMILES	SW480 rereplic	IL-1B inflam inh	Gal4-VP16 FLuc	RORg inh	MCF10A rerep
Cc1nc(C)c(C(=O)N/N=C/c2cn(C)c3ccccc23)s1	4.3%	4.6	?	11.2µM*	3.5%
N#C/C(=C(/O)COC(=O)COc1cccc(Br)c1)c1nc2ccccc2[nH]1	-22.5%	131.2	12.6µM*	-10.6%	5.1%
O=C(O)/C=C/C(=O)NCCNc1ncc(C(F)(F)F)cc1Cl	7.8%	1.9	0.9%[10 µM]	4.9%	0.0%
CN(Cc1ccccc1)C(=O)c1nc2ccccn2c1CN1CCc2sccc2C1	-125.5%	-93.7*	?	-10.7%	-12.1%
COc1ccc2c(c1)sc(=NC(=O)CS(=O)(=O)c1ccc(F)cc1)n2C	?	-8.0	/	/	29.1%
COc1ccc(NC(=O)N2CCN(c3cccc(C(F)(F)F)c3)CC2)cc1	?	-0.8	4.1%	-3.9%	0.3%
O=C(c1cccs1)N1CCN(c2cccc(Cl)c2)CC1	-11.3%	-14.0	-0.8%	2.1%[1.91 µM]	-1.2%
O=C(COc1ccc2ccccc2c1CN1CCOCC1)N1CCc2ccccc21	?	-73.9*	8.0%	6.9%	12.3%
COc1ccc(C(=O)N(Cc2nc(-c3ccc(C)cc3)no2)C2CCCCC2)cc1OC	0.6%	-67.0*	-8.6%	-18.2%	19.3%
COc1ccc(/C=C(/C#N)C(=O)Nc2cc(C)ccc2C)cc1C(=O)O	11.2%	10.0	?	?	2.3%
CC(C)c1ccc(N(C(=O)c2csnn2)C(C(=O)NC2CCCC2)c2cccnc2)cc1 (stereo unspecified)	-5.2%	20.6	1.3%	-25.5%	4.0%
FC(F)(F)c1cccc(NC(=S)NC2CCCC2)c1	2.1%	34.2	8.91µM*	5.01µM*	?
COc1ccc(-n2c(O)c(C=NCc3ccccn3)c3ccccc3c2=O)c(OC)c1	1.8%	-12.3	0.2%	-33.7%	0.3%
CC(=O)c1ccc(NC(=S)NCCc2ccc(S(N)(=O)=O)cc2)cc1	-4.9%	-25.3	-11.8%	?	4.3%
CC(=O)Nc1ccc(S(=O)(=O)NCCc2ccc3c(c2)OCCO3)cc1	/	16.6	/	/	/
O=C(/C=C/c1ccccc1)NC(NC(=S)Nc1cccc2cccnc12)C(Cl)(Cl)Cl (stereo unspecified)	/	/	-7.7%	-6.1%	/
CC(C)C[C@H]1CN(CCCC[C@@H]2CNC(=O)C(=O)N2Cc2ccccc2)C(=O)C(=O)N1Cc1ccccc1	/	21.0	/	/	/
O=C(NC(=O)N1CCN(c2cccc(Cl)c2)CC1)c1ccccc1	22.6%	0.0	-0.7%[0.365 µM]	1.2%	?
CCCCOc1c(Br)cc(CNCCCN2CCOCC2)cc1OC	?	-66.0*	-10.2%	-17.2%	13.5%
C[C@@H]1CN([C@@H](C)CO)C(=O)CCCn2nncc2CO[C@H]1CN(C)C(=O)Nc1ccc(F)cc1	/	18.7	/	/	/
COc1ccc(C(O)c2nc(-c3ccncc3)cs2)cc1 (stereo unspecified)	/	46.2	/	/	/
Cc1c(NC(=O)CSc2nc3ccccc3c(=O)n2C(C)C)c(=O)n(-c2ccccc2)n1C	-2.9%	-26.6	/	/	-5.5%
O=S(=O)(O)c1ccc2c(c1)C(C(Cl)(Cl)Cl)OC(C(Cl)(Cl)Cl)O2 (stereo unspecified)	-1.7%	-5.2	/	/	12.9%
O=C(NC1=NCCS1)c1ccccc1OCc1ccccc1Cl	11.1%	0.0	?	10µM*	-4.3%
COc1ccc2c(-c3ccccc3)cc3nnnn3c2c1	131.7%	16.9	-9.6%	-8.6%	2.59µM*
SMILES	SW480 rereplic	IL-1B inflam inh	Gal4-VP16 FLuc	RORg inh	MCF10A rerep
N/C(=N\c1nc2ccccc2o1)NC(=O)c1ccccc1NC(=O)c1ccccc1	3.7%	6.1	?	-82.4%	?
CC(C)CNC(=S)NNC(=O)CC(C)O (stereo unspecified)	-2.9%	0.0	0.5%	0.0%	?
C[C@@H]1COc2cccc(N3CCC[C@H]3CO)c2S(=O)(=O)N1	/	18.9	/	/	/
COc1ccccc1N(CC1CO1)S(=O)(=O)c1ccccc1 (stereo unspecified)	3.5%	-6.5	-20.2%	11.6%	1.4%
CN(C)c1ccc(Cl)c(NC(N)=S)c1	/	21.5	/	/	/
O=C(NNC(=S)NCc1ccccc1)c1ccc(Br)cc1	-0.7%	11.9	-1.9%	7.94µM*	26.1%
CC(=O)c1cccc(NC(=O)CSc2nc(C3CC3)nc3ccccc23)c1	19.9%	-96.2*	16.3%	27.6%	?
CCC(NC(=S)NCc1ccc(F)cc1)c1ccc(C(C)C)cc1 (stereo unspecified)	?	-9.9	3.98µM*	2.82µM*	7.5%
Cc1ccccc1Nc1c(-c2ccccn2)nc2c(C)cccn12	-1.3%	-12.2	7.94µM*	3.98µM*	0.3%
Cc1ccccc1Nc1oc(-c2ccccc2)nc1-c1cccs1	/	/	-6.6%	23.7%	/
O=C(Cc1ccc(Cl)cc1Cl)Nc1ccncc1Cl	29.8%	-25.5	5.62µM*	-35.5%	-11.0%
CCC(C(=O)NC(C)(C)C)N(Cc1ccc(OC)cc1)C(=O)c1snc(C(N)=O)c1N (stereo unspecified)	/	-3.4	/	/	/
Cc1cc(=S)nc(-c2ccccn2)[nH]1	?	-0.1	?	0.794µM*	9.0%
COc1ccc(/C=C(\C#N)C(=O)Nc2cc(C)c(Cl)cc2OC)cc1O	10.3µM*	-20.3	-6.9%	-19.9%	?
CCC(CC)C(=O)Nc1cccc(C(=O)Nc2nccs2)c1	-13.9%	20.0	0.1%	-37.1%	0.0%
CCOC(=O)N(C)c1c(CC)nc2c(OCCC3CCCCC3)cccn12	/	-76.5*	/	/	/
CCCCNS(=O)(=O)c1ccc2nc(SCC(=O)Nc3sccc3C#N)[nH]c2c1	6.6%	7.9	12.6µM*	4.5%	?
COc1ccc2c(c1)C1NC(=S)N[C@@](C)(O2)C1C(=O)Nc1ccccc1 (stereo partly specified)	-2.7%	-11.5	-6.2%	-19.2%	-7.0%
COc1ccccc1Nc1cc2cc(Br)ccc2c(=O)[nH]1	?	78.8	/	/	20.6µM*
